The target of assay [1] is Peroxisome proliferator-activated receptor delta (Homo sapiens) (UniProt Q03181). The assay can be described thus: qHTS assay to identify small molecule agonists of the peroxisome proliferator-activated receptor delta (PPARd) signaling pathway (AID 743212). In outline: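 Beta-lactamase reporter readout: a ratiometric FRET signal from the LiveBLAzer substrate after 2 h at room temperature. Compound exposure at 37 °C in PPARδ-bla HEK293H cells driven by an upstream activator sequence.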
(Quantitative high-throughput screening tests each substance at several concentrations.)

For assay [2] the target is unchanged. As to the kind of experiment: qHTS assay to identify small molecule antagonists of the peroxisome proliferator-activated receptor delta (PPARd) signaling pathway (AID 743215; active = well fitted inhibition curve with a large enough effect in the signal ratio in the repeat runs, not every such curve was filed as active; the % refers to the signal ratio; also: potency is read from the fitted curve at half-maximal effect). In outline: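 HEK293H GeneBLAzer PPARd UAS-bla reporter cells; cpd + L165041 300 nM final, 17 h 37 C; LiveBLAzer B/G FRET substrate 2 h RT; fluorescence intensity read-out. Antagonist mode.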

For assay [3], the target named is Bile acid receptor (Homo sapiens) (UniProt Q96RI1). The assay can be described thus: qHTS assay to identify small molecule antagonists of the farnesoid-X-receptor (FXR) signaling pathway (AID 743217; active = well fitted inhibition curve with a large enough effect in the signal ratio in the repeat runs, not every such curve was filed as active; the % refers to the signal ratio; also: potency is read from the fitted curve at half-maximal effect). The gist of the method:
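Read-out: beta-lactamase FRET fluorescence (LiveBLAzer B/G substrate, 2 h, room temperature) in GeneBLAzer FXR-UAS-bla HEK 293T cells. Compounds were co-dosed with 50 uM chenodeoxycholic acid (final) and incubated 16 h at 37 °C.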

Assay [4] can be described thus: qHTS assay to identify small molecule agonists of the farnesoid-X-receptor (FXR) signaling pathway - cell viability counter screen (AID 743218; active = well fitted curve in the direction sought with a large enough effect in the repeat runs; an effect the other way counts as inactive or inconclusive; also: nearly all actives have a fitted effect of over 45% in size). The gist of the method: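 Luminescence from CellTiter-Glo, read after 30 min at RT, reports viability of GeneBLAzer FXR-UAS-bla HEK 293T cells treated 16 h with compounds in the wells used for the beta-lactamase reporter.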

The target of assay [5] is Bile acid receptor (Homo sapiens) (UniProt Q96RI1). The assay can be described thus: qHTS assay to identify small molecule agonists of the farnesoid-X-receptor (FXR) signaling pathway (AID 743220; active = well fitted activation curve with a large enough effect in the signal ratio in the repeat runs, not every such curve was filed as active; the % refers to the signal ratio). In outline: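 FXR-UAS-bla HEK 293T cells carrying a UAS-driven beta-lactamase reporter were plated for 5 h at 37C/5% CO2, then exposed to DMSO-dissolved Tox21 10K compounds for 16 h at 37C. A LiveBLAzer B/G FRET substrate was loaded for 2 h at room temperature before fluorescence reading.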

Assay [6] addresses Vitamin D3 receptor (Homo sapiens) (UniProt P11473). The assay can be described thus: qHTS assay to identify small molecule antagonists of the vitamin D receptor (VDR) signaling pathway (AID 743223; active = well fitted inhibition curve with a large enough effect in the signal ratio in the repeat runs, not every such curve was filed as active; the % refers to the signal ratio). The gist of the method:
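Quantitative HTS in VDR-bla reporter cells stimulated with 1alpha,25-dihydroxyvitamin D3, 3 nM final. Compound exposure 16 h, 37C, 5% CO2. Read-out: beta-lactamase FRET substrate fluorescence, 2 h RT.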

A short description of assay [7]: qHTS assay to identify small molecule agonists of the vitamin D receptor (VDR) signaling pathway - cell viability counter screen (AID 743224; active = well fitted curve in the direction sought with a large enough effect in the repeat runs; an effect the other way counts as inactive or inconclusive; also: series mostly up to about 63 µM; nearly all actives have a fitted effect of over 50% in size). The gist of the method: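 Cytotoxicity counter screen: VDR-bla cells, 16 h compound exposure at 37C, 5% CO2; CellTiter-Glo luminescence, 30 min RT, same wells as bla read.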
The nature of assay [8]: qHTS assay to identify small molecule agonists of the endoplasmic reticulum stress response signaling pathway (AID 1159516; active = well fitted activation curve with a large enough effect in the signal ratio in the repeat runs, not every such curve was filed as active; the % refers to the signal ratio). In outline:
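HeLa ESRE-bla reporter line; cpd 5 h, 37 C/5% CO2; LiveBLAzer B/G FRET substrate 2 h RT; ex 405, em 460/530 nm.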

A short description of assay [9]: qHTS assay to identify small molecule agonists of the endoplasmic reticulum stress response signaling pathway - cell viability counter screen (AID 1159517).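 Also: HeLa cells carrying an ER stress response element beta-lactamase reporter; series mostly up to about 61 µM; nearly all actives have a fitted effect of over 50% in size.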 The gist of the method:
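ESRE-bla HeLa cells (1,500/well) were plated overnight at 37 C and exposed to compounds for 5 hr. After the 2 hr beta-lactamase substrate read, CellTiter-Glo went into the same wells, and luminescence was read after 30 min at room temperature.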

Assay [10] is described as follows: qHTS assay to identify small molecule antagonists of the retinoid-related orphan receptor gamma (ROR-gamma) signaling pathway - cell viability counter screen (AID 1159520; active = well fitted curve in the direction sought with a large enough effect in the repeat runs; an effect the other way counts as inactive or inconclusive; also: nearly all actives have a fitted effect of over 50% in size). In outline: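 Cytotoxicity was read from cellular ATP (CellTiter-Glo luminescence) after 16 hr at 37 C with 1 uM doxycycline induction. The inducer was added 2 hr after compound transfer to Tet-on ROR gamma CHO cells.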

Assay [11] is described as follows: qHTS assay to identify small molecule agonists of the AP-1 signaling pathway (AID 1159526).
A short description of assay [12]: qHTS assay to identify small molecule antagonists of the peroxisome proliferator-activated receptor delta (PPARd) signaling pathway - cell viability counter screen (AID 743213; active = well fitted curve in the direction sought with a large enough effect in the repeat runs; an effect the other way counts as inactive or inconclusive; also: nearly all actives have a fitted effect of over 50% in size). The gist of the method: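 Agonist-stimulated (L165041, 300 nM final) HEK293H PPARd UAS-bla cells are exposed to compounds for 17 h at 37 C, and ATP-based luminescence (CellTiter-Glo) from the same wells reports cytotoxicity.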

Assay [13] can be described thus: qHTS assay to identify small molecule antagonists of the farnesoid-X-receptor (FXR) signaling pathway - cell viability counter screen (AID 743221; active = well fitted cell-killing curve with a large enough effect in the repeat runs, not every such curve was filed as active; also: nearly all actives have a fitted effect of over 50% in size). The gist of the method:
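Cytotoxicity is taken from ATP luminescence (CellTiter-Glo, 30 min, room temperature) in FXR-bla HEK 293T cells previously incubated 16 h at 37 C with compound and chenodeoxycholic acid at 50 uM final.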

The nature of assay [14]: qHTS assay to identify small molecule antagonists of the vitamin D receptor (VDR) signaling pathway - cell viability counter screen (AID 743225; active = well fitted curve in the direction sought with a large enough effect in the repeat runs; an effect the other way counts as inactive or inconclusive; also: nearly all actives have a fitted effect of over 50% in size). In outline: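 Same-well multiplex: following 16 h treatment of HEK 293T cells carrying a UAS-driven beta-lactamase reporter with compound and agonist (3 nM final), and a 2 h FRET substrate step, CellTiter-Glo was added and luminescence read after 30 min.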

A short description of assay [15]: qHTS assay to identify small molecule agonists of the AP-1 signaling pathway - cell viability counter screen (AID 1159525). Also: nearly all actives have a fitted effect of over 55% in size. In outline: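 Intracellular ATP by Cell Titer Glo luminescence (30 min, RT) in the same ME-180 AP-1-bla wells after the 5 h compound exposure at 37 °C. Normalised to tetra n-octyl ammonium bromide and DMSO controls.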
Assay [16] concerns the target Retinoic acid receptor RXR-alpha (Homo sapiens) (UniProt P19793). As to the kind of experiment: qHTS assay to identify small molecule agonists of the RXR signaling pathway (AID 1159527). Also: nearly all actives have a fitted effect of over 35% in size. In outline: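 Compounds in DMSO were added to RXR-alpha-UAS-bla HEK 293T cells kept in 2% charcoal-stripped serum, and incubated 16 hr at 37 C with 5% CO2. Reporter signal came from a 2 hr B/G FRET substrate step.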

A short description of assay [17]: qHTS assay to identify small molecule agonists of the peroxisome proliferator-activated receptor delta (PPARd) signaling pathway - cell viability counter screen (AID 743211; active = well fitted curve in the direction sought with a large enough effect in the repeat runs; an effect the other way counts as inactive or inconclusive; also: nearly all actives have a fitted effect of over 55% in size). In outline:
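Tox21 library compounds, delivered in DMSO, were incubated 17 h with PPARd-bla HEK293H cells; cytotoxicity was taken from CellTiter-Glo luminescence read 30 min after reagent addition.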

The target of assay [18] is Nuclear receptor ROR-gamma (Homo sapiens) (UniProt P51449). The assay can be described thus: qHTS assay to identify small molecule antagonists of the retinoid-related orphan receptor gamma (ROR-gamma) signaling pathway (AID 1159521; active = well fitted curve in the direction sought with a large enough effect in the repeat runs; an effect the other way counts as inactive or inconclusive). The gist of the method:
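Inducible-expression reporter assay: doxycycline (1 uM final) switched on RORγ in CHO cells bearing a ROR response element-luciferase construct, with test compounds present from 2 h beforehand. Decreased luminescence after 16 h defined antagonist activity.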

In assay [19] the target is Vitamin D3 receptor (Homo sapiens) (UniProt P11473). As to the kind of experiment: qHTS assay to identify small molecule agonists of the vitamin D receptor (VDR) signaling pathway (AID 743222). In outline: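 Beta-lactamase reporter readout (LiveBLAzer B/G FRET, 2 h RT) in VDR-bla cells after 16 h compound treatment at 37C, 5% CO2; cells pre-incubated 4 h before pin transfer of DMSO solutions.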

Inconclusive results are not listed. Activity calls are given as the source filed them. Unless noted, calls follow the shape of the full dose curve.

Chain of Peroxisome proliferator-activated receptor delta (Homo sapiens) (Q03181 whole entry, looked up): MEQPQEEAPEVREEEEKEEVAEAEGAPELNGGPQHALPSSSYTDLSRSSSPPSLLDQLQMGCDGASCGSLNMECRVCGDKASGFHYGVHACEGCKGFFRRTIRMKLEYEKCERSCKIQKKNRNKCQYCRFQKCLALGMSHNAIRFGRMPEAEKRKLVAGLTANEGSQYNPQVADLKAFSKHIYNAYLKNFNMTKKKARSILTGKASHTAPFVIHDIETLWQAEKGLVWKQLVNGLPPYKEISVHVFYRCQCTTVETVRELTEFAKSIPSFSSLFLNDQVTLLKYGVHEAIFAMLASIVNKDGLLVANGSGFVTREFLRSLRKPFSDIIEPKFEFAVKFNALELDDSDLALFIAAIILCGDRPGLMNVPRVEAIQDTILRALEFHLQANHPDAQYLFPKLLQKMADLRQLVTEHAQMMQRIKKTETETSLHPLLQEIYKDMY
Chain of Retinoic acid receptor RXR-alpha (Homo sapiens) (P19793 whole entry, looked up): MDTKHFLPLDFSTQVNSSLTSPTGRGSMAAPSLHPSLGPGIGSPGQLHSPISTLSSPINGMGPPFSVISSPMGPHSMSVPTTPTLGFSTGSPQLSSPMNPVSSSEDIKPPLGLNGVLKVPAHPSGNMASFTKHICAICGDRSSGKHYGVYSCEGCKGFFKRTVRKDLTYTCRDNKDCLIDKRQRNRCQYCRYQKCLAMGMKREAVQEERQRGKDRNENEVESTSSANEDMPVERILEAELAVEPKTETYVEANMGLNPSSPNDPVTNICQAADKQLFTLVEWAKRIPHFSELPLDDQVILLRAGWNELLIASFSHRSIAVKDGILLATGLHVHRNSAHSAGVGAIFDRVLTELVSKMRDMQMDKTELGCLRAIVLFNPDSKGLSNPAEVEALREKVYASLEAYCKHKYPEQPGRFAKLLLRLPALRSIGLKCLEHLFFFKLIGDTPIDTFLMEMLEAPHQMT
Chain of Vitamin D3 receptor (Homo sapiens) (P11473 whole entry, looked up): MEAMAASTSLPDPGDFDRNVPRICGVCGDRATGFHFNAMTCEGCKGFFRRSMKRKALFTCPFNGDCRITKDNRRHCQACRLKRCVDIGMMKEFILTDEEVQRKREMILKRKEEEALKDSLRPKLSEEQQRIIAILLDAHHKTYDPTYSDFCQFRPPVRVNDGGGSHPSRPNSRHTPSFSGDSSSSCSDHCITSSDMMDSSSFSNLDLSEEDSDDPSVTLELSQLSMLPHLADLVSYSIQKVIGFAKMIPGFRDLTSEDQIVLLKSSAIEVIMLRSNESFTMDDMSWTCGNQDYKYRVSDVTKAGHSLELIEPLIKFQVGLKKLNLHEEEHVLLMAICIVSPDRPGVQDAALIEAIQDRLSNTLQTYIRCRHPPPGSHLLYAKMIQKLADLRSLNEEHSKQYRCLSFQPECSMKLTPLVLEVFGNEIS
Chain of Bile acid receptor (Homo sapiens) (Q96RI1 whole entry, looked up): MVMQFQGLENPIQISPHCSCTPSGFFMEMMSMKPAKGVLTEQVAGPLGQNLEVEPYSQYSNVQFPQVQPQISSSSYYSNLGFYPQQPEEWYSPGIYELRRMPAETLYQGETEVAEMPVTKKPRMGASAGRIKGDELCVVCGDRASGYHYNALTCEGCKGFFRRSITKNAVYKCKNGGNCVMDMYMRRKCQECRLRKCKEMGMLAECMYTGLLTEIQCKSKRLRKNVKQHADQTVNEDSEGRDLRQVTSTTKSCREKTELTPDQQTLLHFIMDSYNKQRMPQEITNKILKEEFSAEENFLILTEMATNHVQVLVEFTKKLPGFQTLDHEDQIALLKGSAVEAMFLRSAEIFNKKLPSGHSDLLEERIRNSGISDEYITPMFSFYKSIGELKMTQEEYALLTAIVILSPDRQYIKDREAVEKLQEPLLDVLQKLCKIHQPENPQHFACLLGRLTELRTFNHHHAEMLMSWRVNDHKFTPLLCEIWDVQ

Regarding `CC(C)(C)c1ccc(OP(=O)(Oc2ccccc2)Oc2ccccc2)cc1`, the Potency result in [1], in assay [4], in assay [5], in [6], in [7] and in assay [8] was “inactive” in each case. The Potency entry in [9], in [10] and in assay [11] was “inactive” throughout. The Potency is 22 µM (active) in assay [2] and 24.7 µM (active) in [3].
Turning to `O.O.O.O.O.O.O.O=S(=O)([O-])[O-].[Co+2]`, the Potency entry in [12], in assay [13], in assay [7], in assay [14], in [8] and in assay [9] was “inactive” in each case. The Potency entry in assay [15], in assay [11] and in [16] was “inactive” in each case.
In the case of `ClC1(Cl)C2(Cl)C3(Cl)C4(Cl)C(Cl)(Cl)C5(Cl)C3(Cl)C1(Cl)C5(Cl)C24Cl` (configuration not stated), the Potency entry in assay [1], in assay [12], in [2], in assay [5], in assay [13] and in [6] was “inactive” each time. Besides, the Potency result in assay [14], in [8], in assay [9], in assay [10], in [15] and in [11] was “inactive” in each case. For the same molecule, in assay [16], the Potency result is “inactive”.
In the case of `COP(=S)(OC)Oc1ccc([N+](=O)[O-])c(C)c1`, the Potency result in assay [17], in [1], in [12], in assay [2], in assay [3] and in assay [4] was “inactive” throughout. Moreover, the Potency entry in [5], in [13], in assay [6], in [7], in [9] and in assay [10] was “inactive” each time. In addition, the Potency entry in assay [18], in [15], in assay [11] and in [16] was “inactive” in each case.
Regarding `CCOP(=O)(OCC)Oc1cc(C)nc(C(C)C)n1`, the Potency result in assay [17], in [1], in assay [12], in assay [2], in assay [3] and in [4] was “inactive” in each case. Moreover, the Potency result in [5], in [13], in assay [14], in [9], in assay [10] and in assay [18] was “inactive” throughout. Also, the Potency result in assay [15], in assay [11] and in [16] was “inactive” in each case.
Consider `OCC(Br)CBr` (configuration not stated), for which the Potency entry in assay [1], in assay [12], in assay [2], in assay [3], in assay [4] and in assay [5] was “inactive” in each case. Moreover, the Potency result in assay [19], in assay [6], in assay [7], in [14], in [8] and in assay [9] was “inactive” throughout. The Potency result in assay [10], in [15], in [11] and in assay [16] was “inactive” in each case.
Turning to `Nc1cc(Cl)ccc1Cl`, the Potency result in assay [17], in [1], in assay [12], in assay [2], in [4] and in assay [13] was “inactive” throughout. Further, the Potency entry in assay [9], in assay [10], in assay [18], in [15], in assay [11] and in assay [16] was “inactive” throughout.

Source of the values: PubChem BioAssay (Tox21).
